Experimental data: the OligoGym collection

molecular target: PRR3; assay: pooled miR-30 sensor sort-seq; sequence = guide strand; conditions: shRNA
Note: reference of the scale not given here.

Row | Sequence | sensor-assay potency score (higher = more potent)
1 | TCAGTGGTCCCCTTGATCCTGG | -0.862
2 | TTCTTGATAAGAGACCAGCTTT | -0.745
3 | TTGATAAGAGACCAGCTTTTGA | -1.38
4 | TAGGAAGTAACTCTGCACCAGT | -0.0951
5 | TCGAGGGTTTCTCTGTTCCTTG | -0.785
6 | TTTTTGGCAAAATGTCGGCAGA | -1.27
7 | TAACTCTGCACCAGTCACCCAA | -0.887
8 | TTTGTCTTCCATAACCTGGGGG | 0.295
9 | TGATCCTGGAGGACCTCTGTGA | -0.51
10 | TTGTCTTCCATAACCTGGGGGT | -0.114
11 | TCTGCATTGACTCCCCACCAAC | -1.61
12 | TCCTTGTGAAAGCTTCCCCTGG | -1.31

molecular target: PRR5; assay: as above; conditions: shRNA

Row | Sequence | sensor-assay potency score (higher = more potent)
13 | ATCTCCGACACAGAGTGCCTGC | -0.984
14 | TTCAGAATCCGAGTCCACGGAC | -1.2
15 | TCGTGGGGTACAGTCTGCTGGG | -0.767
16 | TCTAGCTTCACACTGAGGGTGA | 0.389
17 | TTGTGGATGCTGTTCCAGGTGG | -1.05
18 | TGTTGTAGCTCTTGGAGCGCAC | -0.639
19 | TTCTGTCCCTCATAGAAGCGAA | -1.06
20 | ATCCTCTAGCTTCACACTGAGG | -1.85
21 | TCACTGAAGAAGAAGTCCCAGG | -0.956
22 | TAGTCCTCAGTCACGCCCCTGG | -0.743
23 | TGGTCCACCAGGTTCTCCGGGC | -0.928
24 | TAGCTTCACACTGAGGGTGATG | -1.08

molecular target: PRRX2; assay: as above; conditions: shRNA

Row | Sequence | sensor-assay potency score (higher = more potent)
25 | TTGGTTTTAATACACAAACTAA | -1.05
26 | TAGGGTGGCACTGTGCTGTAGG | 0.726
27 | ATAATCTGGACTCAGGGCGGTG | -1.16
28 | TTCCTGCGGAACTTGGCGCGGC | -0.664
29 | TAGGGGGACGAGGCTGTCCAGG | -1.31
30 | TCGCTGAGGTTGACGCGCCGGG | -1
31 | TTTCTATTGCTGTCCACCCAGG | -1.08
32 | TTCTTCTTCCGCTTGGCGGCGC | -0.268
33 | TTTTCTATTGCTGTCCACCCAG | -0.328
34 | TAGGACTTGAGCAGCGAGGCAG | -0.751
35 | TTGAGCAGCGAGGCAGAGCGGC | -1.11
36 | TTGGCCTTGAGACGGAGGCTGG | -0.803
